This is an account of results in PubChem BioAssay (Tox21).

Unmarked numbers belong to inactive results. Inconclusive results are not listed. Calls of active or inactive are those of the source. Unless noted, calls come from the whole dose curve; as a rule, active = well fitted curve in the direction sought with a large enough effect in the repeat runs; inconclusive = weak or mixed curves; inactive = no such curve, though single readings can be large; an effect the other way counts as inactive or inconclusive.

Assay [1] is described as follows: A CellTox Green Cytotoxicity Assay to monitor cytotoxicity in HepG2 cells - 0 hour (AID 1224882). Note: nearly all actives have a fitted effect of over 35% in size. In outline:
(§1)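 Cells and non-lytic dye reagent are dispensed together (600 HepG2 cells/well) and incubated 5 h before DMSO compound transfer. Kinetic fluorescence is then recorded in the same wells during 40 h at 37 C.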

A short description of assay [2]: A CellTox Green Cytotoxicity Assay to monitor cytotoxicity in HepG2 cells - 32 hour (AID 1224883). Note: nearly all actives have a fitted effect of over 50% in size. Note: potency is the fitted concentration of half-maximal effect. The method, boiled down: as §1
Assay [3] in a line: A CellTox Green Cytotoxicity Assay to monitor cytotoxicity in HEK293 cells - 8 hour (AID 1224884). Note: nearly all actives have a fitted effect of over 35% in size. In outline: (§2)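 Cells (HEK293, 600/well) and dye reagent are dispensed together. After 5 h at 37 C, 23 nL compound is pinned in. Plates stay at 37 C for 40 h with fluorescence read at 0h, 8h, 16h, 24h, 32h and 40h.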
Assay [4] in a line: qHTS RealTime-Glo MT Cell Viability Assay in HepG2 cells - 16 hour (AID 1224885). Note: nearly all actives have a fitted effect of over 50% in size. The method, boiled down: (§3)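 Viability was tracked continuously by NanoLuc luminescence from prosubstrate reduced by living HepG2 cells, at successive time points over 40 h of compound exposure. Cells with reagent were preincubated 5 h at 37 °C before compound addition.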
In general terms: qHTS replaces the single test concentration by a dilution series.

Assay [5] is described as follows: qHTS RealTime-Glo MT Cell Viability Assay in HEK293 cells - 24 hour (AID 1224886). Note: top concentration of the series differs between compounds; nearly all actives have a fitted effect of over 50% in size. In outline: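 Viability tracked continuously by luminescence as live cells reduce a prosubstrate for NanoLuc; HEK293 cells preincubated 5 h, compound-treated at 37 C, and read at 0, 8, 16, 24, 32 and 40 h.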
A short description of assay [6]: qHTS RealTime-Glo MT Cell Viability Assay in HEK293 cells - 8 hour (AID 1224887). Note: top concentration of the series differs between compounds; nearly all actives have a fitted effect of over 50% in size. The method, boiled down:
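Real-time viability in HEK293: signal arises when living cells convert a prosubstrate for NanoLuc in the medium, so luminescence tracks viable cell number. Compound (23 nL, DMSO) added 5 h post-seeding; kinetic reads at 0–40 h, 37 C.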

Assay [7] can be described thus: A CellTox Green Cytotoxicity Assay to monitor cytotoxicity in HEK293 cells - 16 hour (AID 1224888). Note: nearly all actives have a fitted effect of over 35% in size. The method, boiled down: as §2
Assay [8] is described as follows: qHTS RealTime-Glo MT Cell Viability Assay in HepG2 cells - 0 hour (AID 1224889). Note: nearly all actives have a fitted effect of over 50% in size. The method, boiled down:
as §3

Assay [9] in a line: A CellTox Green Cytotoxicity Assay to monitor cytotoxicity in HepG2 cells - 8 hour (AID 1224890). Note: nearly all actives have a fitted effect of over 45% in size. The method, boiled down:
as §1

A short description of assay [10]: qHTS assay to identify small molecule antagonists of the androgen receptor (AR) signaling pathway using the MDA cell line in the presence of 0.5 nM R1881 - cell viability counter screen (AID 1259242). Note: nearly all actives have a fitted effect of over 45% in size. The method, boiled down:
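Steps: plate MDA-kb2 cells, rest 5 hr at 37C without CO2; pin in compounds in DMSO; add R1881 to 0.5 nM final; incubate 16 hr; add CellTiter-Fluor, 30 min; read fluorescence.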

Assay [11] is described as follows: qHTS assay to identify small molecule HDAC inhibitors (AID 1259364).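 Note: wild-type HCT-116 cells with endogenous class I/II HDAC activity; top concentration of the series differs between compounds; nearly all actives have a fitted effect of over 45% in size.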 The method, boiled down: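 Cells (HCT-116, wild type) are seeded at 1,500 per well, incubated overnight, treated with compound in DMSO for 2 hr, then developed with HDAC-Glo I/II reagent for 30 min at room temperature.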
Assay [12] in a line: qHTS assay to identify small molecule HDAC inhibitors - cell viability counter screen (AID 1259365). In outline: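 HCT-116 wild-type, overnight attachment; 2hr drug exposure, 37C; CellTiter-Glo luminescent ATP readout after 30min RT.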
Assay [13] in a line: qHTS assay to identify small molecule agonists of the sonic hedgehog signaling (Shh) pathway - cell viability counter screen (AID 1259366). Note: nearly all actives have a fitted effect of over 50% in size. The method, boiled down:
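Compounds in DMSO were pin-transferred onto 3T3 Gli1-Luc cells that had settled 4hr; plates then stood 24hr at 37C and 5% CO2. One hour before the end, CellTiter-Fluor was added and fluorescence recorded.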

The nature of assay [14]: qHTS assay to identify small molecule antagonists of the sonic hedgehog signaling (Shh) pathway - cell viability counter screen (AID 1259367). Note: nearly all actives have a fitted effect of over 55% in size. In outline:
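Viability was read by CellTiter-Fluor fluorescence in the same wells, reagent added 23 hr into compound treatment and incubated 1 hr at 37C. The 3T3 Gli1-Luc reporter cells (2,000/well) received conditioned medium after compound and ran 24 hr.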

Assay [15] is described as follows: qHTS assay to identify small molecule agonists of the sonic hedgehog signaling (Shh) pathway (AID 1259368; calls by dose curve;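 note: NIH/3T3-derived 3T3Gli1-Luc cells carrying a stable Gli1-driven firefly luciferase reporter; series mostly up to about 92 µM; nearly all actives have a fitted effect of over 15% in size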). The method, boiled down: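 Cells of a mouse NIH/3T3 clone stably expressing luciferase under the Gli1 transcriptional response element are exposed to test chemicals for 24 hr at 37 C. Pathway activation is detected as a rise in luminescence.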
The nature of assay [16]: qHTS assay to identify small molecule antagonists of the sonic hedgehog signaling (Shh) pathway (AID 1259369; calls by dose curve; note: nearly all actives have a fitted effect of over 45% in size; note: potency is the fitted concentration of half-maximal effect). In outline: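 Cells are plated and held 4hr at 37 C, compounds (DMSO) are pinned in, conditioned medium is added to stimulate the pathway, and after 24hr luciferase reagent is added for 30min before luminescence is read.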
A short description of assay [17]: qHTS assay to identify small molecule antagonists of the estrogen receptor alpha (ER-alpha) signaling pathway using the BG1 cell line in the presence of 0.1 nM 17-beta-estradiol - cell viability counter screen (AID 1259241). Note: nearly all actives have a fitted effect of over 40% in size. In outline:
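Following 5 days in phenol red-free medium with charcoal-stripped serum, VM7Luc4E2 cells received test compounds alongside 0.1 nM 17beta-estradiol (final) at 37C for 22 hr. Live cells were then quantified via protease-substrate fluorescence.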

A short description of assay [18]: qHTS assay to identify small molecule phospholipidosis (PLD) inducers (AID 1259344; active = well fitted curve in the direction sought with a large enough effect; an effect the other way counts as inactive or inconclusive). In outline: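 Phospholipid accumulation was scored by imaging: fixed, Hoechst-counterstained HepG2 cells stained with LipidTOX Red after 24 h compound exposure at 37 C. Read-outs were pit count and pit intensity per well or per cell, with amiodarone and DMSO controls.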
Assay [19] deals with Androgen receptor (Homo sapiens) (UniProt P10275). Nature of the assay: qHTS assay to identify small molecule antagonists of the androgen receptor (AR) signaling pathway using the MDA cell line in the presence of 0.5 nM R1881 (AID 1259243). Note: nearly all actives have a fitted effect of over 50% in size. The method, boiled down:
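Stably transfected MDA-kb2 cells express luciferase from an MMTV promoter bearing both AR and GR response elements. Compounds plus 0.5 nM R1881 (final) were incubated 16 hr at 37C without CO2, then luminescence measured.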

Assay [20] has as its target Estrogen receptor (Homo sapiens) (UniProt P03372). Nature of the assay: qHTS assay to identify small molecule antagonists of the estrogen receptor alpha (ER-alpha) signaling pathway using the BG1 cell line in the presence of 0.1 nM 17-beta-estradiol (AID 1259244). Note: nearly all actives have a fitted effect of over 50% in size. In outline: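 Antagonist mode: compounds in DMSO are pinned onto VM7Luc4E2 reporter cells, 0.1 nM final 17beta-estradiol is added, and after 22 h at 37C luciferase luminescence is measured with ONE-Glo.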

Chain of Estrogen receptor (Homo sapiens) (P03372 whole entry, looked up): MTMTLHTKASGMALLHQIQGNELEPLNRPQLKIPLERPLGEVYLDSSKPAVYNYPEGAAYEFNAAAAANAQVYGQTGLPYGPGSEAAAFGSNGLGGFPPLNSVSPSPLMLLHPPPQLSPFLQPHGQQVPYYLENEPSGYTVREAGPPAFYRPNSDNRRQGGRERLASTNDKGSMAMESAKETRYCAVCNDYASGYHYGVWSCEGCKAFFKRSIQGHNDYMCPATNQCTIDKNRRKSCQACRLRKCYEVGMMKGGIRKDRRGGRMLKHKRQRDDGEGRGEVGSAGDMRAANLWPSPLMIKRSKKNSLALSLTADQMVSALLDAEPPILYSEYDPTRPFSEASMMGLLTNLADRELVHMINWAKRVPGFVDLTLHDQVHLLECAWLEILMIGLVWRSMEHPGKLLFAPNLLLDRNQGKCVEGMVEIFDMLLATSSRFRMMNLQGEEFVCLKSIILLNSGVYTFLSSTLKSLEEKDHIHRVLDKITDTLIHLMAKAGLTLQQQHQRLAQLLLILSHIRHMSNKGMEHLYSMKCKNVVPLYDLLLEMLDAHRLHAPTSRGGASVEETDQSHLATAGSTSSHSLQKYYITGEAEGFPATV
Chain of Androgen receptor (Homo sapiens) (P10275 whole entry, looked up): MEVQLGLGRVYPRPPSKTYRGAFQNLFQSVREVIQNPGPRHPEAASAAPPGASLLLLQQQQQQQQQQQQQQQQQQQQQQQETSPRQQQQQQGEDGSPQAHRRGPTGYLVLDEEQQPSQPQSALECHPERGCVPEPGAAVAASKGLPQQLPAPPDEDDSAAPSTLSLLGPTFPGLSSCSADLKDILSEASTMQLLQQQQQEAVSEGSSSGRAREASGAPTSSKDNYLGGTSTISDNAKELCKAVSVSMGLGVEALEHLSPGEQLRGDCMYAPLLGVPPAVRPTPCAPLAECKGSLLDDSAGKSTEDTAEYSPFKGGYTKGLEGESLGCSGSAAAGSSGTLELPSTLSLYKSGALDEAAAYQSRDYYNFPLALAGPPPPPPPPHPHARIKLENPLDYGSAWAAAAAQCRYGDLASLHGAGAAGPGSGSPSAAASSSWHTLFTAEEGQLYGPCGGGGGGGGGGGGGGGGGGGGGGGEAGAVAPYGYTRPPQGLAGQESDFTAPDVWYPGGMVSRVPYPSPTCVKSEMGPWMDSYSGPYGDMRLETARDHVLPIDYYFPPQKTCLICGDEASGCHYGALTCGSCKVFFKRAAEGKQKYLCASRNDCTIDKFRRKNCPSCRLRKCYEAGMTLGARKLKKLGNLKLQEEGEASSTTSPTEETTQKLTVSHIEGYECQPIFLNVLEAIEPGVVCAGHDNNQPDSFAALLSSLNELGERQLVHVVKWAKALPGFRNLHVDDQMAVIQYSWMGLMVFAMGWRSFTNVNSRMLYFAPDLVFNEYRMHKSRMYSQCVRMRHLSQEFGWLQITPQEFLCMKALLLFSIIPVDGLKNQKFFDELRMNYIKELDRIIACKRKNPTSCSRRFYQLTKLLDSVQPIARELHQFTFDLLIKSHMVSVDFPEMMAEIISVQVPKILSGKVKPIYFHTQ

Regarding `CC(=O)OCCc1ccccc1`, the Potency entry in assay [1], in assay [2], in assay [3], in assay [4], in assay [5] and in assay [6] was “inactive” each time. Also, the Potency entry in [7], in assay [8], in assay [9], in assay [10], in assay [11] and in [13] was “inactive” throughout. In addition, the Potency result in [14] and in assay [16] was “inactive” in each case. Further, the call in [12] and in [15] was inactive.
With `CC(C)(C)c1ccc(OCC2CO2)cc1` (stereo not given), the Potency entry in assay [1], in assay [2], in assay [3], in assay [4], in assay [5] and in assay [6] was “inactive” each time. Moreover, the Potency result in assay [8], in assay [9], in assay [17], in assay [10], in assay [11] and in assay [13] was “inactive” each time. Besides, the Potency entry in assay [16] is “inactive”. In addition, the compound was classed as inactive in [12] and in assay [15].
For `CN1CCC(=C2c3ccccc3C=Cc3ccccc32)CC1`, the Potency result in assay [1], in assay [3], in assay [4], in [5], in assay [6] and in assay [7] was “inactive” each time. Moreover, the Potency result in assay [9], in assay [10], in assay [18], in assay [11], in assay [13] and in [14] was “inactive” in each case. In addition, the Potency in assay [2] was 26.8 µM (active); in assay [16], 0.335 µM (active). In addition, the compound was classed as inactive in assay [12] and in assay [15].
On to `CCCCOC(O)CC` (stereo not given), for which the Potency entry in [1], in [2], in [3], in [4], in assay [5] and in assay [6] was “inactive” in each case. Further, the Potency result in [7], in [8], in assay [9], in assay [10], in assay [19] and in assay [20] was “inactive” each time. Besides, the Potency result in assay [11], in [13], in [14] and in assay [16] was “inactive” in each case. In addition, the call in assay [12] and in [15] was inactive.
On to `CC[C@H](C)[C@@H](C(=O)O)n1sc2ccccc2c1=O`, for which the Potency entry in assay [1], in [2], in assay [3], in assay [4], in assay [6] and in [7] was “inactive” each time. Further, the Potency result in [8], in assay [9], in assay [17], in assay [10], in assay [20] and in assay [11] was “inactive” each time. Besides, the Potency result in [13] and in [14] was “inactive” each time. The result in assay [12] and in assay [15] was inactive. Moreover, the Potency in assay [16] is 27.3 µM (active).
`C[C@H](CCC(=O)O)[C@H]1CC[C@H]2[C@@H]3[C@H](O)C[C@@H]4C[C@H](O)CC[C@]4(C)[C@H]3CC[C@]12C`: the Potency result in assay [1], in assay [2], in assay [3], in assay [4], in assay [6] and in assay [7] was “inactive” in each case. Further, the Potency entry in assay [8], in assay [9], in [17], in assay [10], in assay [20] and in assay [18] was “inactive” each time. Also, the Potency entry in [11], in [13] and in assay [16] was “inactive” each time. Moreover, the outcome in [12] and in [15] was inactive.
For the compound `CCOC(=O)C1=NN(c2ccccc2)C(=O)C1`, the Potency entry in [1], in assay [2], in [3], in assay [4], in [5] and in assay [6] was “inactive” each time. For the same compound, the Potency entry in assay [7], in assay [8], in assay [9], in assay [10], in [20] and in [11] was “inactive” in each case. In addition, the Potency entry in [14] and in [16] was “inactive” throughout. Further, the compound was called inactive in [12] and in assay [15].
